# ssDAF-12 act: activators of S. stercoralis DAF-12 nuclear receptor | HEK293 ssDAF-12/GRIP1 lit1-tk-luc reporter, luminescence; % of 3 µM dafachronic acid response | activation, % at 6.8 µM | actives 1% (n = 370,000) | AID 652126;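 active = activation above the mean over all tested compounds plus 3 SD, cut at about 0.9% in these data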;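 note: 0% = DMSO-only wells and 100% = 3 µM delta7-dafachronic acid wells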
# hgDAF12 agonist: hgDAF-12 agonism, primary luciferase screen; HEK293 GAL4-hgDAF12 UAS-luciferase reporter, agonist luminescence; normalized to butyrate control; activation, % at 6.8 µM; actives 1.8% (n = 370,000); AID 687014;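 active = activation above a cutoff set at the mean of all screened compounds plus 3 SD, cut at about 10% in these data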;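 note: 0% = DMSO wells and 100% = sodium butyrate wells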
# DAX1 inh-1: NR0B1 (DAX1) inhibition. inhibition, % at 6.75 µM. actives 0.99% (n = 340,000). P51843. HEK293 Gal4-DAX1 luciferase reporter, luminescence;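 active = inhibition above the mean over all tested compounds plus 3 SD, cut at about 4.2% in these data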;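 note: 0% = DAX1-transfected cells with DMSO and 100% = empty-vector control cells with DMSO; inhibition shows as a rise in luminescence from relieved DAX1 repression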
# DAX1 inh-2: blocks DAX1 repression of SF-1 activated StAR promoter | inhibition, % at 6.8 µM | actives 1.1% (n = 370,000) | HEK293T StAR-luciferase reporter, SF-1/DAX-1 repression relief | AID 652010;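 active = inhibition above the mean over all tested compounds plus 3 SD, cut at about 3.6% in these data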;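 note: 0% = DAX-1 cells with DMSO and 100% = cells lacking DAX-1 with DMSO; higher inhibition means more luminescence from relief of DAX-1 repression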
# hcDAF-12 act: H. contortus DAF-12 activation, primary screen. HEK293 hcDAF-12 lit1-tk-luc reporter, luminescence; 0% DMSO, 100% Δ7-dafachronic acid. activation, % at 6.8 µM. actives 1.4% (n = 370,000);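 active = activation above the mean of all tested compounds plus 3 SD, cut at about 5.5% in these data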;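 note: 100% = response to 3 µM Δ7-dafachronic acid high control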
# LXR ag: LXR-beta agonism as hcDAF-12 counter-screen. shares compounds with hcDAF-12 act. HEK293 Gal4-LXR tk-luc reporter, luminescence, 24 h; normalized: DMSO 0%, positive control 100%. activation, % at 6.8 µM. 3,400 tested, under 10 active;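 active = mean percent activation of the reporter above a cutoff set as the average over tested compounds plus their standard deviation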
# Target sequence (P55055 whole entry, looked up, the tested form may be a part): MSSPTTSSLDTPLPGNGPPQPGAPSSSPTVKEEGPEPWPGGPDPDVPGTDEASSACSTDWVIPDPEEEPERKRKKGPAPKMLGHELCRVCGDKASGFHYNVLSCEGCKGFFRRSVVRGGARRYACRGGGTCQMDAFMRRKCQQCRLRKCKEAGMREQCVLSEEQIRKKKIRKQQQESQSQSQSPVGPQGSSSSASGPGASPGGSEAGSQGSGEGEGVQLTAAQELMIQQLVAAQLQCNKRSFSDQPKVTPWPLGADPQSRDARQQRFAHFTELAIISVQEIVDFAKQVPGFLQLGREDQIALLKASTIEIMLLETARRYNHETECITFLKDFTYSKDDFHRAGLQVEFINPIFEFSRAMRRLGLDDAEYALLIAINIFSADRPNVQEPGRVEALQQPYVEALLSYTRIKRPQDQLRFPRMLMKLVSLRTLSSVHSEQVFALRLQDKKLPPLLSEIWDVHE
# hcDAF12 ag: confirmation of H. contortus DAF-12 agonists. shares compounds with hcDAF-12 act. HEK293 hcDAF-12 lit1-tk-luc reporter, luminescence; % of Δ7-dafachronic acid response. activation, % at 6.8 µM. actives 61% (n = 3,400);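 active = mean activation across triplicate tests above the threshold derived from the earlier primary screen, cut at about 5.5% in these data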;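 note: 0% = DMSO only wells and 100% = 3 µM Δ7-dafachronic acid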
# hgDAF12 conf: hgDAF-12 agonism, confirmation assay; shares compounds with hgDAF12 agonist; activation, % at 6.8 µM; HEK293 GAL4-hgDAF12 luciferase reporter, agonist mode; percent of butyrate response; actives 80% (n = 3,300);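 active = mean activation over triplicate wells above the hit cutoff derived from the earlier primary screen, cut at about 11% in these data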;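 note: 0% = DMSO low control and 100% = 2 mM sodium butyrate high control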
# LXR ag 2: counter-screen for DAF-12 agonists: agonists of human LXR-beta. AID 743051. activation, % at 6.8 µM. HEK293 Gal4-LXR luciferase reporter, 24 h. 3,300 tested, under 10 active. shares compounds with hgDAF12 agonist;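 active = mean activation of the triplicate above a set limit carried over from the primary screen, none filed active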
# Active calls of the source: *; · = no result shown. An excerpt weighted towards active compounds, which were near 4.1% of everything screened.
SMILES,ssDAF-12 act,hgDAF12 agonist,DAX1 inh-1,DAX1 inh-2,hcDAF-12 act,LXR ag,hcDAF12 ag,hgDAF12 conf,LXR ag 2
COc1cccc(CO[C@H]2C=C[C@@H](c3ccccc3)O[C@@H]2CO)c1,-1,2,·,0,-1,·,·,·,·
O=C(Nc1ccccc1O)c1csc2c1CCCC2,1,16*,2,2,7.4*,1,10*,13*,0
COc1ccc(C(=O)Cn2c(=N)n(C)c3ccccc32)cc1,1.7*,18*,4.5*,3,14*,1,9.1*,19*,1
C=CCn1c(SCC(=O)Nc2ccc(-c3nc4ccc(C)cc4s3)cc2)nnc1-c1ccccc1,0,18*,1,4.5*,7.2*,1,2,10,1
Clc1ccccc1-c1nnc(-c2cccs2)o1,1.0*,20*,9.4*,2,11*,1,8.1*,24*,1
Clc1ccc(/C=N/Nc2ncnc3ccccc23)cc1Cl,1.1*,16*,12*,3,10*,1,7.0*,20*,1
Cc1ccc(Cc2cnc(NC(=O)c3cccs3)s2)cc1,1.5*,15*,2,3.8*,10*,2,7.3*,18*,1
Nc1nc(Nc2ccccc2)nc2ccccc12,1.7*,15*,0,3.6*,9.9*,1,5,16*,1
Cc1[nH]n(-c2ccccc2)c(=O)c1N=Nc1cccc(C(=O)O)c1,2.2*,14*,-3,3,8.9*,1,12*,15*,1
C/C(=N/NC(=O)c1cccs1)c1c(C)[nH]n(-c2nc3ccccc3s2)c1=O,0,17*,-3,4.0*,7.7*,1,5,9,0
C/C(CC(C)C)=N/Nc1ccc([N+](=O)[O-])cc1[N+](=O)[O-],0,2,0,1,4,·,·,·,·
CCOC(=O)C1=C(C(=O)OCC)C2N(Cc3ccc(C#N)cc3)c3ccccc3[C@@]23C[C@@H](C(=O)OC)N(S(=O)(=O)c2cccs2)C3=N1 (stereo partly drawn),-1,-2,·,0,0,·,·,·,·
Cc1nc(SCC(=O)N(C)c2ccccc2)[nH]c(=O)c1C,-2,-5,·,·,0,·,·,·,·
O=[N+]([O-])c1ccc(NCCCN2CCC(C(O)(c3ccccc3)c3ccccc3)CC2)cc1,0,1,·,0,-1,·,·,·,·
COc1ccc(Cc2c(-c3ccc(C#N)cc3)nc3c4ccccc4ccn23)c(C)c1,-1,5,·,-1,2,·,·,·,·
Cc1ccnc(Nc2nc3ccccc3o2)n1,0,21*,0,6.5*,10*,1,6.6*,10,1
COC(=O)c1ccc(N=NNc2cccc(Br)c2)cc1,0,15*,0,3,7.9*,1,7.1*,16*,0
c1ccc2c(c1)CCN(c1nc3cc4c(cc3s1)OCO4)C2,2.2*,14*,3,4.2*,8.8*,2,8.1*,19*,1
COC(=O)c1cc(-c2ccc(-c3ccccc3)c(F)c2)c(=O)n2c1CCC2,-1,0,·,0,-1,·,·,·,·
O=C(Nc1ncc(Cc2cccc(Cl)c2)s1)c1cccs1,-1,7,1,1,2,·,·,·,·
CC[C@]1(c2ccc(C)cc2)C(=O)N(C(=O)OC(C)C)N1C(=O)OC(C)C,-1,-1,·,-3,-1,·,·,·,·
Cc1ccc(C)c(-c2nc3cc(N)ccc3o2)c1,-2,-7,-2,-1,-5,·,·,·,·
O=C(CS(=O)(=O)c1ccccc1)N1CCc2ccccc21,1.9*,21*,2,3,13*,1,9.1*,17*,1
C[C@H]1[C@@H](OC(=O)N2CCOCC2)CC[C@@]23CCCN2C(=O)CCC[C@@H]13,-2,1,·,·,0,·,·,·,·
Cc1cccc(/N=C/c2sc3ccccc3c2O)n1,0,7,-1,2,3,·,·,·,·
SMILES,ssDAF-12 act,hgDAF12 agonist,DAX1 inh-1,DAX1 inh-2,hcDAF-12 act,LXR ag,hcDAF12 ag,hgDAF12 conf,LXR ag 2
Clc1ccc2nc3c4ccccc4cnn3c2c1,1.1*,19*,3,3,18*,2,17*,22*,1
CCCC(=O)Nc1nc2ccc(C(=O)OCC)cc2s1,-1,4,3,0,0,·,·,·,·
Cc1ccc2nc3ccc(N4CCCC4)nn3c(=O)c2c1,-1,8,0,1,0,·,·,·,·
Clc1ccc(/C=N/Nc2nnc(Cl)c3ccccc23)cc1,1.6*,6,0,1,7.0*,1,8.7*,·,·
Cc1nc(-c2ccc3c(c2)OCCCO3)cs1,0,13*,3,2,6.6*,1,5,18*,1
O=C(NCC1COc2ccccc2O1)c1ccc(NC(=O)c2c(Cl)cccc2Cl)cc1 (stereo not drawn),-1,-3,·,-1,-3,·,·,·,·
CC(c1ccccc1)n1cc(C(=O)NCCCN2CCCC2)nn1 (stereo not drawn),-1,3,·,1,1,·,·,·,·
Cc1ccc(C)c(NC(=S)c2ccc3ccccc3n2)c1,2.0*,17*,2,2,22*,1,15*,17*,1
Cc1nc(NC(=O)c2cc3ccccc3o2)ccc1Br,0,7,2,2,-1,·,·,·,·
COc1cc(NC(=O)C/C(C)=N/NC(=O)c2cccs2)c(OC)cc1Cl,0,15*,2,4.0*,7.9*,0,4,6,0
COc1cc2c(cc1NC(=O)C1CCCO1)oc1ccccc12 (stereo not drawn),2.3*,15*,1,3,12*,1,17*,·,·
O=c1c(-c2cc3ccccc3o2)[n+]([O-])c2ccccc2n1OCc1ccccn1,2.2*,18*,4,4.3*,15*,1,9.7*,21*,1
CCNC(=O)N1CCN(c2ccc(N3CCN(Cc4ccccc4)[C@@H](C)C3)c(C)c2)[C@H](C)C1,-2,-2,·,-2,-2,·,·,·,·
C=CCNC(=O)CN(C(=O)Cc1ccc(Cl)nc1)c1cccc(Br)c1,-2,2,·,0,-2,·,·,·,·
COc1cccc(-n2c(SCC(=O)N3CCCCC3)nc3c([nH]c4ccccc43)c2=O)c1,0,2,0,1,7.0*,0,4,·,·
CCC(=O)OCCCN1C(=O)CCC12CCC(C)CC2 (stereo not drawn),-1,-3,·,1,-1,·,·,·,·
CC(C)N(c1cc(=O)nc2ccccn12)C(C)C,-1,0,·,0,2,·,·,·,·

# Screening data from PubChem.
